Screens from PubChem BioAssay.
In the library only some 1.5% were active in any assay of this set; here they are far more common.
BRCA1 expr up – increases BRCA1 expression. MCF7-BRCA1-FFLuc reporter, luminescence, 48 h; response scale: scaled: vehicle 0%, 10 µM genistein 100%. Potency, µM (top dose mostly 46.1 µM), for the others: at the top dose activation, most hits filed as activators. 380,000 compounds, 1.1% hits; further: potency means the concentration at half of the fitted maximal effect; nearly all actives have a fitted effect of over 80% in size
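48 h compound treatment of MCF7-BRCA1-FFLuc cells (phenol-red free MEM, 37 °C), then 15 min with luciferase substrate and luminescence imaging.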
pAkt inh – Akt phosphorylation inhibition; Neuro2A IGF-stimulated pAkt S473 HTRF, 20 min; hits give low values; activity change, % for hits at 50 µM; 360,000 compounds, 0.32% hits; in the data active means activity change below about -80%; inconclusive means mostly about -51% to -80%; further: on the % scale 0 is the no-effect control and ±100 the full control effect
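Single-point screen (50 µM final compound) in Neuro2A cells stimulated 20 min with 6 nM IGF at 37 deg C. After lysis, Ser473-phosphorylated Akt read by HTRF (ex 330 nm, em 615/665 nm) as the 665/615 ratio.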
PINK1 modulator – changes PINK1 expression | PINK1 immunofluorescence, high-content cytometry, 24 h | Potency, µM (highest dose often 76.6 µM), for the others: top-dose activation (PINK1 increase), usual class: activators | 410,000 compounds, 0.2% hits; active means well fitted activation curve with a large enough effect; inconclusive means small, poorly fitted or top-dose-only effect; cell line not stated here; further: potency means the concentration at half of the fitted maximal effect; % of control where 0% means no effect; nearly all actives have a fitted effect of over 65% in size
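Compound titrations (5 concentrations, 24 h) on a stable cell line; DMSO and CCCP controls. Endpoint: fixed-cell PINK1 immunofluorescence with mitochondrial, cell and nuclear markers, scanned by microplate cytometer.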
TCR act – activates T cell receptor signaling; primary human leukocytes, anti-CD3, IL-2 HTRF, 48 h; Potency, µM (doses to about 9.22 µM), for the others: top-dose activation of IL-2 secretion, hits mostly activators; 330,000 tested, under 10 active; AID 504894; further: % of control where 0% means no effect
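1) Mix primary human leukocytes, a-CD3 beads and compound. 2) Incubate 48 hr. 3) Add HTRF IL-2 reagents (a-IL-2-K, a-IL-2-d2).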
An asterisk follows results filed as active; i = inactive; ? = inconclusive; . = no result shown; [ ] = another dose, or the depositor's remark. Unless noted, the call rests on the fitted dose curve; in most records, active means well fitted curve in the direction sought with a large enough effect; inconclusive means small, poorly fitted or top-dose-only effect, or another doubt; inactive means no such curve, though single readings can be large; an effect the other way counts as inactive or inconclusive.

SMILES | BRCA1 expr up | pAkt inh | PINK1 modulator | TCR act
CCC(=O)N/C(N)=N/c1nc2ccccc2o1 | 2µM* | i | -1.0% | -15.2%
COc1cc(C)c(CN2C[C@H](Sc3nc4ccccc4[nH]3)C[C@H]2C(=O)N(C)C)cc1C | . | . | 1.9% | .
CCN(CC)c1ccc(/C=N/N2CCOCC2)c(O)c1 | 6.31µM* | i | 2.3% | 1.1%[46.1 µM]
CCCc1ccc(C(=O)NC(=O)c2ccccc2O)cc1 | 13.9% | i | 44.7µM* | 2.1%
CCCC(=O)NCCc1nc2ccccc2n1C | 1.8% | -124.1%* | -3.2% | -4.1%
Cc1cn2cc(CNC(=O)CN3Cc4ccccc4OC(c4ccccc4F)C3)nc2s1 (centres undefined) | . | . | -0.5% | .
CS(=O)(=O)N1CCc2cc(C(=O)Nc3cccc(F)c3)ccc21 | 11.2µM* | . | 1.3% | .
O=C(COc1ccccc1[N+](=O)[O-])Nc1ccc2c(c1)CCC2 | 10µM* | i | 3.4% | 7.9%
CC(C)n1c(/C=C/c2ccccc2)nc2ccccc21 | 2.24µM* | i | 0.7% | -1.2%[46.1 µM]
CC(C)C(=O)Nc1ccccc1C(=O)OCC(=O)c1ccc2c(c1)OCCO2 | -0.9% | i | 4.7% | -2.8%[46.1 µM]
COc1cc2nc(N3CCCN(C)CC3)nc(NC3CCN(C)CC3)c2cc1OC | -39.8% | . | -0.9% | .
O=C(CSc1nc2ccccc2c(=O)n1Cc1ccccc1)NCc1ccco1 | 1.6% | ? | 5.62µM* | .
O=c1oc2c3c4c(cc2c(C(F)(F)F)c1CCN1CCOCC1)CCCN4CCC3 | 0.6% | -109.3%* | 21.9% | 1.3%
Cc1cc(NC(=O)CSc2nc3ccccc3c(=O)n2-c2ccccc2)no1 | -3.3% | i | 9.8% | -1.7%
COc1ccc(/C(N)=N/OC(=O)c2cccs2)cc1OC | 8.91µM* | i | 0.0% | -0.2%
CSc1ccc(-c2ccc3c(c2)CC(CNC(=O)Cn2nc(C)nc2C)O3)cc1 (centres undefined) | . | . | 0.2% | .
Cc1ccc(NC(=O)Cn2c(=O)n(CCCCC(=O)NCc3ccco3)c(=O)c3ccccc32)cc1 | -15.8% | -113.1%* | 2.9% | -4.9%
COc1cccc(C2C(C#N)=C(N)OC3=C2C(=O)CC(c2ccco2)C3)c1OCc1ccc(F)cc1 (centres undefined) | -19.9% | i | 2.9% | -3.4%
Clc1ccc(CCNc2nc3ccccc3n3nnnc23)cc1 | 0.4% | i | -0.4% | 11.9%
CCN(CC)S(=O)(=O)c1ccc(NC(=O)c2c(C)oc3ncnc(N4CCOCC4)c23)cc1 | . | . | 1.5% | .
COc1ccc2oc(=O)c(C(=O)Nc3cccc(C(=O)O)c3)cc2c1 | . | . | 13.4% | .
CCOC(=O)N1CCN(C(=O)c2ccc(Cn3c(=S)[nH]c4ccc(Br)cc4c3=O)cc2)CC1 | -38.3% | i | 25.1µM* | -3.4%
Cc1cc(C(=O)NCCCn2ccnc2)cs1 | -18.8% | i | 10µM* | .
O=C(COc1ccc2ccccc2c1)N1CCCC1 | 11.2µM* | i | -2.1% | 1.0%
Nn1c(SCC(=O)NC2CCCc3ccccc32)nnc1-c1cccs1 (centres undefined) | -6.3% | -103.4%* | -0.9% | 10.4%
SMILES | BRCA1 expr up | pAkt inh | PINK1 modulator | TCR act
Cc1ccc(NC(=O)Cn2c(=O)n(CCCCC(=O)NCc3ccc4c(c3)OCO4)c(=O)c3ccccc32)cc1 | 0.0% | . | 1.6% | .
O=C(NCCc1ccccc1)c1ccc2c(c1)OCCO2 | ? | i | 1.0% | .
CCc1ccc(OCC(=O)O/N=C(\N)c2ccncc2)c(Br)c1 | ? | i | 0.1% | -1.2%
CC1CCN(C(=S)NC(=O)c2ccccc2)CC1 | 0.3% | -111.4%* | -1.4% | 1.8%
C=CCn1c(Sc2nnc(C)s2)nc2c1c(=O)[nH]c(=O)n2C | -5.3% | -124.5%* | -1.9% | -4.4%
CSc1ccccc1OCc1cc(C(=O)N(C)Cc2ccc(C)o2)no1 | 11.2µM* | i | 1.7% | 1.4%
CSc1nc(-c2ccc(Cl)cc2)nn1S(=O)(=O)c1ccc(Cl)cc1 | 10µM* | i | 0.4% | -0.7%[46.1 µM]
Clc1cccc(-c2nc3ccc(Cl)cn3c2Cc2ccsc2)c1 | 12.6µM* | i | 5.4% | .
Cc1noc(C)c1C(=O)N1CCC2(CCCN(c3ccccn3)C2)CC1 | . | . | 0.1% | .
CC1(C)CC(=Cc2cc(O)ccc2[N+](=O)[O-])C(=O)c2ccccc21 | -49.2% | i | 20µM* | .
CCCC(=O)NCCCc1nc2ccccc2n1C | -8.0% | i | 1.3% | 1.1%
COc1cc(N2CCCC2)c(OC)cc1/C=C(/C#N)c1ccc(F)cc1 | -28.7% | i | 2.8% | -1.5%[46.1 µM]
COCC1CCCN(Cc2ccc3c(c2)CN(C(=O)c2sc(C)nc2C)CCO3)C1 (centres undefined) | . | . | -0.5% | .
O=C(COc1ccccc1)Nc1ccc(Cl)cn1 | 2.1% | i | 0.4% | -18.5%
COc1ccc(CC(=O)Nc2cc(Cl)ccc2N2CCCC2)cc1 | -21.3% | i | 0.6% | -9.2%
O=C(CCN1C(=O)c2cccc3cccc(c23)C1=O)NC1CCS(=O)(=O)C1 (centres undefined) | 10µM* | i | -1.7% | 1.2%
Cc1ccc(NC(=O)C(Nc2ccccc2)c2ccccc2)cc1 (centres undefined) | -7.9% | i | 3.9% | -8.6%[46.1 µM]
O=C(NC1CCCCC1)c1ccc2ccccc2c1 | 3.16µM* | i | 3.2% | .
COc1ccc2c(c1OC)C(=O)N(c1cccc(C(F)(F)F)c1)C2 | 2.82µM* | i | 3.16µM* | .
CN(C)c1ccc(C=NNC(=S)Nc2ccc(F)cc2)cc1 | 3.98µM* | i | 3.3% | -6.1%
COC(=O)c1ccc(/C=N/NC(=O)c2cccc(F)c2)cc1 | 10µM* | i | -2.9%[38.3 µM] | 2.6%
N/C(=N\OC(=O)COc1ccc(Cl)cc1)c1cccnc1 | 60.5% | i | 1.2% | 5.2%[46.1 µM]
CCOc1ccc2nc3c(cc2c1)CN(CCOC)C(=NC)S3 | 11.3% | -88.5%* | 3.6% | -6.6%[46.1 µM]
CN(C)c1ccc(/C=C/c2ccnc3ccccc23)cc1 | 49.3% | . | 8.2% | .
Cc1cc(F)ccc1S(=O)(=O)Nc1ccccc1C(=O)Nc1ccccc1-c1nc2ccccc2[nH]1 | -89.1% | i | 44.7µM* | 0.2%[46.1 µM]
SMILES | BRCA1 expr up | pAkt inh | PINK1 modulator | TCR act
C[n+]1ccc(/C=C/c2ccc([N+](C)(C)C)cc2)c2ccccc21 | -66.0% | . | ? | .
COc1cccc(C2C(C(=O)c3ccco3)=C(O)C(=O)N2CCN(C)C)c1OC (centres undefined) | -14.2% | i | 0.6% | -10.5%[46.1 µM]
Cc1nc2ccc(S(=O)(=O)NCC(=O)N3CCN(c4ccccn4)CC3)cc2s1 | -32.1% | -117.4%* | 0.5% | -2.1%
C=CCNC(=O)c1ccccc1NC(=O)c1ccc(Cl)c(S(=O)(=O)Nc2ccccc2)c1 | -54.2% | -88.4%* | ? | .
CC(C)(CNC(=O)c1cnn(-c2ncc3c(n2)-c2ccccc2CC3)c1C1CC1)N1CCOCC1 | . | . | -0.7% | .
COc1cccc(NC(=O)c2ccccc2)c1 | 8.91µM* | i | 1.3% | -5.2%
Cc1ccc(C(=O)Nc2ccc(Cl)cc2C)c(Cl)c1 | 3.16µM* | i | 0.5% | -13.5%
O=C(COc1ccc(Cl)cc1)Nc1cc(-c2ccccc2)no1 | . | . | -2.6% | .
C=C(C)CN(CC)C(=O)CCc1nnc(CCCc2ccccc2)o1 | ? | i | 0.4% | -10.5%
Nc1nc(SCC(=O)Nc2ccc(OCc3ccccc3)cc2)n[nH]1 | 10µM* | i | 0.8% | -5.6%
